# PGE2 EP2 inh – inhibitors of human EP2 prostaglandin E2 receptor | C6 glioma cells expressing human EP2, cAMP TR-FRET; cells stimulated with saturating PGE2 | P43116 | AID 1422 | hit rate 0.52% among 260,000 | inhibition, % at 25 µM;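 active means percent inhibition above 40 after rounding to a whole number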;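 further: rat C6 glioma host cells with rolipram phosphodiesterase inhibitor present; the protocol text gives 20 µM as final concentration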
# Target sequence (P43116 whole entry, looked up): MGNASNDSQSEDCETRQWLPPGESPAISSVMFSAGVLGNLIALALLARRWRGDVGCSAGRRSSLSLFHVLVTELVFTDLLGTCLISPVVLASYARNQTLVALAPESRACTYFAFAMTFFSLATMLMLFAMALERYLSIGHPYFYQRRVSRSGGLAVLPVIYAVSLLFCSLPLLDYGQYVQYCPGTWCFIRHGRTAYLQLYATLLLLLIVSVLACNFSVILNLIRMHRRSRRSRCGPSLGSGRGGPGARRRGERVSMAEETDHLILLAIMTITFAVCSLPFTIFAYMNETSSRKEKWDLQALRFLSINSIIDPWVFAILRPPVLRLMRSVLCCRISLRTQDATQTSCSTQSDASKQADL
# CHT block – inhibits the human high affinity choline transporter | CHT-expressing cells, membrane potential dye, choline response; active compounds read low | B-score at 10 µM | AID 488975 | Q9GZV3 | hit rate 0.86% among 310,000;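 active means B-score over 3 SD under the library average, and starting fluorescence ratio not unusually high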;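 further: choline stimulus applied at its EC90 after an EC20 pre-addition; B-score computed on integrated fluorescence ratio after choline addition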
# CHT allo act – human CHT allosteric activation. CHT-expressing cells, membrane potential dye, choline EC20; active compounds read high; LV-AA mutant CHT in HEK293 cells. hit rate 0.49% among 310,000. B-score at 10 µM. AID 488977;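 active means initial fluorescence not abnormally high and integrated response B-score, plate-corrected, over 3 SD above library mean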
# EP2 modulator – modulators of human EP2 prostaglandin E2 receptor. P43116. EP2-expressing cells, cAMP HTRF FRET, PGE2 co-stimulation. induction, % at 25 µM. hit rate 0.83% among 260,000;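 active means compounds whose cAMP rise, as percent of the full-agonist control response, exceeds 60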;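 further: rat C6 glioma line stably carrying human EP2 under a CMV promoter; the protocol text gives 20 µM as final concentration; 100% = response of wells given 1 µM PGE2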
# EP2 confirm – human EP2 receptor cAMP induction, negative in counter-screens | calls only at 20 µM (by protocol) | shares compounds with EP2 modulator | hit rate 47% among 1,300 | C6 glioma EP2 cells, cAMP HTRF induction; plus low (about EC15) PGE2 agonist;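 active means cAMP induction above 50% in the main assay while under 30% in all four parallel counter assays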;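 further: rat C6 glioma cells stably expressing human EP2 receptor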
# * hit, by the source's call; i = inactive; x = no result shown; + = active, no number; ! = not active in a repeat. Most compounds without a hit are left out; they make up all but 2.1% or so of the library.
SMILES,PGE2 EP2 inh,CHT block,CHT allo act,EP2 modulator,EP2 confirm
COCCNC(=O)C(c1ccc(F)cc1)N(CC1CCCO1)C(=O)CCC(=O)Nc1ccccn1 (configuration not stated),10,x,x,72*,i
Cc1noc(C)c1CSc1nc2ccccc2c(=O)n1-c1ccc(Cl)cc1,8,i,i,71*,+
CN(Cc1cc(Br)cc(Br)c1O)Cc1c(O)ccc2ccccc12,35,x,x,62*,i
COc1ccccc1CNC(=O)c1ccc(OCc2c(C)noc2C)c(OC)c1,14,i,i,-42,x
CCC(c1nnnn1C(C)(C)C)N(CCc1ccccc1)Cc1cc2cc(C)cc(C)c2[nH]c1=O (configuration not stated),8,x,x,40,x
CCOc1ccc(NCc2nncn2-c2ccc(C)cc2)cc1,9,x,x,-105,x
COC(=O)c1ccccc1NC(=O)C(C)Oc1ccccc1 (configuration not stated),12,i,i,53,i
O=C(c1cc2c(s1)CCC2)N1CCC[C@H]1[C@H](O)c1nc2ccccc2s1,x,x,x,-90,x
Cn1c(SCC(=O)Nc2cccc(C(F)(F)F)c2)nnc1-c1cccnc1,6,x,x,19,x
Cc1c(OCc2ccccc2)c(=O)ccn1Cc1ccc(Cl)cc1,-2,i,i,67*,i
C=CCc1cc(C=O)cc(OC)c1OCc1c(Cl)cccc1Cl,8,i,i,92*,+
CCC(OC(=O)c1nsc(Cl)c1Cl)C(=O)NCc1ccccc1 (configuration not stated),7,x,x,-1,x
COc1cccc2cc(/C(=N/O)c3ccccc3)oc12,5,i,i,68*,+
CCOC(=O)c1ccccc1NC(=O)C1COc2ccccc2O1 (configuration not stated),11,i,i,72*,+
C/C=C(\C)c1nnc(NC(=O)OCC)s1,11,i,i,90*,i
O=C1NN(c2ccc(Cl)c(Cl)c2)C(=O)/C1=C/c1cccc(OC(=O)c2cccs2)c1,9,i,i,-7,x
COC(=O)/C(=C/c1c[nH]c2ccccc12)NC(C)=O,10,i,i,-15,x
COc1ccccc1-c1nnc(SCC(=O)c2ccc(C3CCCCC3)cc2)n1Cc1ccco1,7,i,i,54,+
Cc1cccc(NC2=NC(=S)N(c3ccc(C(=O)O)cc3)C23CCCCC3)c1,x,i,i,97*,+
COc1ccc(S(=O)(=O)N2CCC(Nc3nc(C)c(C)c(=O)[nH]3)CC2)cc1,x,x,x,2,x
C=CCNC(=O)C1CC(c2ccc(Cl)c(Cl)c2)=NO1 (configuration not stated),7,x,x,-78,x
CC(=O)Oc1ccc2ccccc2c1C(NC(=O)Cc1ccccc1)c1ccccc1 (configuration not stated),3,i,i,65*,i
N#CC1(Cc2ccccc2Cl)c2ccccc2C=CN1C(=O)c1ccccc1 (configuration not stated),x,i,i,70*,i
COC(=O)c1ccccc1NC(=O)C1COc2ccccc2O1 (configuration not stated),12,i,i,45,x
CCc1ccc2[nH]c3nc(SCC(=O)Nc4ccc5c(c4)OCO5)nnc3c2c1,10,x,x,-24,x
SMILES,PGE2 EP2 inh,CHT block,CHT allo act,EP2 modulator,EP2 confirm
O=C(O)c1ccc(-c2ccccc2Cl)o1,10,i,i,69*,i
c1ccc(C2CNCCc3ccccc32)cc1 (configuration not stated),x,i,i,x,x
O=C1CC(/C=C/c2ccccc2)(C(=O)NC2CCCC2)N1c1ccc(S(=O)(=O)N2CCCC2)cc1 (configuration not stated),3,i,i,18,x
CCn1c(N2CCC(C(=O)NCCN(C)C)CC2)nc2ccccc21,x,x,x,-35,x
C=CCn1c(=S)[nH]c2scc(-c3ccc(C)o3)c2c1=O,34,i,i,-7,x
CC(C)Sc1nc2sc3c(c2c2nnc(SCC(=O)NCc4ccco4)n12)CCCC3,11,i,i,58,i
CC12CCCC(O)(C1)C1CC(C)(C)C1CC2 (configuration not stated),10,x,x,51,i
Cc1sc2ncnc(SCc3ccco3)c2c1C,9,i,i,64*,+
COc1cc(C)c(C(=O)Oc2cc(C)c(C(=O)O)c(O)c2C)c(OC)c1C,8,i,i,55,i
CCn1c(SCC(=O)Nc2ccccc2Cl)nc2ccccc2c1=O,9,x,x,-10,x
CCCc1nc(SCC(=O)Nc2ccccc2Cl)c2ccccc2n1,11,x,x,41,x
Nn1cnc2c(c1=O)C1(CCCCC1)Cc1ccccc1-2,2,i,i,73*,i
Cc1cc(C)c(S(=O)(=O)c2ccccc2)c(OC(=O)c2c(Cl)cc(Cl)cc2Cl)n1,16,i,i,76*,+
COc1ccc(Cc2c(O)nc(SCC(C)C)[nH]c2=O)cc1,x,i,i,x,x
O=C(CSc1nc2ccccc2[nH]1)N1CCN(c2ccccc2)CC1,19,i,i,-10,x
Cc1nn(Cc2ccc(F)cc2)c(Cl)c1/C=N/NC(=O)c1ccccc1,6,i,i,-52,x
CC(C)(C)C1=NN(CCC(=O)O)C(=O)c2cc3ccccc3n2C1,x,x,x,-7,x
O=C(OCc1ccc(Cl)cc1)c1ccccc1C(=O)c1ccccc1,3,i,i,70*,+
CC(C)C(=O)c1cc2c(cc1NC(=O)c1ccccc1)OCCO2,3,i,i,71*,+
CCOC(=O)Cn1c(=S)[nH]c2c(oc3ccc(Cl)cc32)c1=O,16,i,i,98*,i
COc1ccccc1NC(=O)c1c(C)oc2c1CCCC2,20,i,i,79*,i
O=[N+]([O-])c1ccc(/C=N/NC2=NS(=O)(=O)c3ccccc32)cc1,2,i,i,-13,x
CCC(=O)Oc1ccc2c(C)cc(=O)oc2c1C(=O)c1ccccc1,2,i,i,69*,i
Cc1cc(C)n(CCOc2ccc(Cl)cc2Cl)n1,5,i,i,73*,+
Cc1ccc2cc(C(c3nnnn3Cc3ccccc3)N3CCCCC3)c(=O)[nH]c2c1 (configuration not stated),10,x,x,-17,x
CCc1nn(CC(=O)N2CC(C)CC(C)C2)c(=O)c2cc3sc(C)cc3n12 (configuration not stated),x,x,x,-16,x
CCOC(=O)c1cc(CC)sc1NC(=O)c1cc(OC)c(OC)c(OC)c1,10,i,i,68*,+
COc1ccc(C(=O)COC(=O)CNC(=O)c2ccco2)cc1Br,7,x,x,1,x
